Assay results published in PubChem BioAssay.
“And” between values parts separate entries of the source, which are not always exact repeats. Equal entries are not always repeated. Inconclusive results are not listed. The source made the active and inactive calls. Unless noted, cut-off not given; nearly all actives show AC50 up to about 26 µM.

Tests used:
[1] = stimulators of nuclear beta-catenin in C2C12, primary screen, imaging, WNT3A-conditioned medium, mouse C2C12, NPC library (AID 1117326; in the data active means nuclear beta-catenin stimulation mostly above about 4.2%, no sharp cut-off; inactive means mostly below about 10%; further: reference of the scale not given here); conditions: stronger effect = higher value
[2] = stimulators of insulin release from INS-1E, primary screen, cell-based, 5 mM glucose, NPC library (AID 1117329;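 active means compound raises insulin release from rat beta cells at 5 mM glucose, no numeric limit stated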; further: reference of the scale not given here); conditions: rat INS-1E insulin secretion, at 10 µM, stronger effect = higher value
[3] = growth inhibition of GSK3B-pretreated HCT116 cells – cell-based, CellTiter-Glo, 0.2 to 20 µM (AID 1117336;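 active means compounds lowering colon cancer cell viability after pretreatment blocking the GSK3B kinase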); conditions: HCT116 viability after GSK3B inhibitor, at 20 µM, stronger effect = higher value
[4] = inhibition of endothelial tube formation, primary screen, imaging, VEGF stimulated, CD31 staining, tube area, NPC library (AID 1117340;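 active means compound that reduces growth-factor-driven endothelial tube area in a mixed cell culture, no cutoff stated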); conditions: VEGF-stimulated ADSC/ECFC co-culture, at 10 µM, stronger effect = higher value
[5] = glucagon-like peptide 1 release enhancers, primary assay, NCI-H716 cell line, NPC library (AID 1117341;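 active means compound raises GLP1 secretion from the human gut endocrine cells, with no numeric limit stated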; further: reference of the scale not given here); conditions: NCI-H716 cells, at 10 µM, stronger effect = higher value
[6] = HCT116 colon cancer cell growth inhibition, primary screen, CellTiter-Glo luminescence, NPC library (AID 1117342;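 active means compounds that lower survival of HCT116 colon cancer cells in the luminescence readout, no numeric limit stated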); conditions: at 20 µM (top of the series)
[7] = CellTiter-Glo luminescent readout of SW480 viability loss, NPC library primary (AID 1117343;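 active means compounds that lower viability of the colon cancer cells in the luminescence readout, with no numeric limit stated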); conditions: CellTiter-Glo luminescence; at 20 µM (top of the series) unless noted
[8] = decreased DLD-1 cellular survival, CellTiter-Glo luminescent readout, NPC compound collection, primary HTS (AID 1117346;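 active means compounds that lower survival of DLD-1 colon cancer cells in the luminescence readout, no cutoff given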); conditions: DLD-1 viability, CellTiter-Glo luminescence; at 20 µM (top of the series)
[9] = growth inhibition of DIPG glioma cells, dose response, cell-based, JHH-DIPG-1, MIPE4.0, CellTiter-Glo, qHTS (AID 1347062; cut-off not given, nearly all actives have AC50 up to about 27 µM;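 on AC50: cells exposed to compound for two days before readout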); conditions: JHH-DIPG-1 viability, CellTiter-Glo ATP luminescence
[10] = growth inhibition of DIPG glioma cells, dose response, cell-based, SU-DIPG-IV, MIPE4.0, CellTiter-Glo, qHTS (AID 1347063; cut-off not given, nearly all actives have AC50 up to about 30 µM;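 further: compound exposure lasted 48 hours before the viability readout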); conditions: SU-DIPG-IV viability, CellTiter-Glo ATP luminescence
[11] = SU-DIPG-VI glioma cell viability, MIPE4.0 library, CellTiter-Glo luminescence, qHTS (AID 1347066; cut-off not given, nearly all actives have AC50 up to about 30 µM;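 further: cells exposed to compound for 48 hours before readout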); conditions: CellTiter-Glo ATP luminescence
[12] = JHH-DIPG-1 glioma cell viability, MIPE5.0 library, CellTiter-Glo luminescence, qHTS (AID 1347067); conditions: JHH-DIPG-1 glioma viability, CellTiter-Glo ATP luminescence;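 further: cells exposed to compound for 48 hours before readout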
[13] = SU-DIPG-XXV glioma cell viability, MIPE5.0 library, qHTS (AID 1347068; cut-off not given, nearly all actives have IC50 up to about 30 µM;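 on IC50: cells exposed to compound for 48 hours before viability readout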)
[14] = sensitizers of A549 cells to miR-34 induction, primary screen, imaging, A549 dox-inducible miR-34, nuclei and caspase counts (AID 1347080;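 active means compounds whose cell count with miR-34 switched on is under 0.7 times the count with it off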); conditions: A549 miR-34 inducible, Hoechst nuclei count, 48 h
[15] = phospholipid biosynthesis inhibitors in animal cells, primary screen, cell-based, LOPAC library, screen 4 (AID 1347384; call rule not given here); conditions: phospholipid biosynthesis inhibition screen, at 10 µM
[16] = viability rescue of complex I mutant cybrids, primary screen, cell-based, galactose medium, ATP luminescence (AID 1645843;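 active means z-score of at least 1.8 in each of two replicates, scored against plate mean and spread of sample wells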;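 further: positive z means more ATP and so rescue of galactose-driven cybrid death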); conditions: complex I mutant cybrid cells, 72 h, stronger effect = higher value
[17] = viability loss in pontine glioma line – cell-based, SU-DIPG-XXV, MIPE5.0, CellTiter-Glo, qHTS, dose response (AID 1347065); conditions: CellTiter-Glo ATP luminescence;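 further: cells exposed to compound for 48 hours before ATP readout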
[18] = survival rescue of mitochondrial mutant cells in low glucose, primary screen, MELAS cybrids, Rieske KO mouse fibroblasts, CellTiter-Glo (AID 1508586;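 active means mean z-score across replicates of 1.96 or higher in either the MELAS or the Rieske mutant cell line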;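 further: z relative to plate mean and SD of compound and empty wells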)
[19] = liver-stage malaria parasite growth inhibition, primary screen, cell-based, HepG2, luciferase luminescence, HepG2 viability (AID 624349; in the data active means parasite load remaining mostly below about 12%, no sharp cut-off; inactive means mostly above about 10%;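 further: 100% = mean of DMSO negative control wells on the same plate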); conditions: P. berghei liver stage in HepG2, luciferase luminescence, concentration not given here; parasite load remaining: stronger effect = lower value; viability: measured here: HepG2 viability without parasites
[20] = stronger effect = lower value, cell number ratio, induced over uninduced
[21] = measured here: relative caspase fold change +Dox/-Dox
[22] = measured here: total cells with miR-34 induction, stronger effect = lower value
[23] = measured here: total cells without miR-34 induction
[24] = MELAS cybrid survival, CellTiter-Glo 48 h, stronger effect = higher value
[25] = Rieske KO mouse fibroblast survival, CellTiter-Glo 72 h

CCCCN(CCCC)CC(O)c1cc(Cl)cc2c1-c1ccc(Cl)cc1/C2=C/c1ccc(Cl)cc1 (stereo unspecified)
-0.3%: nuclear beta-catenin stimulation ([1]; stimulation, at 2 µM)
8950: cell count [14, 22]
8560: cell count [14, 23]
inactive: nuclear beta-catenin stimulation ([1]; at 10 µM) 0.5% | insulin secretion stimulation [2] -0.3% | viability decrease [3] 9.1% | tube area decrease [4] 25.1% | GLP1 secretion stimulation [5] -3.6% | inhibition of viability [6] 31% | viability decrease (inhibition) [7] 10.6% | viability decrease (inhibition) [8] 14.9% | outcome [9] | outcome [11] | outcome [13] | fold change [14, 20] 1.04 | outcome [15] | z-score [16] 0.075
active: AC50 [10] 26.4 µM | AC50 [12] 18.6 µM
2.5: fold change [14, 21]

NC(=O)c1ncn([C@@H]2O[C@H](CO)[C@@H](O)[C@H]2O)c1N
inactive: nuclear beta-catenin stimulation ([1]; at 10 µM) 1.3% | insulin secretion stimulation [2] -2.3% | viability decrease [3] -16.2% | tube area decrease [4] -6.4% | GLP1 secretion stimulation [5] 1.9% | inhibition of viability [6] -20.6% | viability decrease (inhibition) [7] -88.2% | viability decrease (inhibition) [8] -22.4% | outcome [9] | outcome [17] | outcome [11] | outcome [12] | outcome [13]
1.8%: nuclear beta-catenin stimulation ([1]; stimulation, at 2 µM)

COc1ccc2cccc(CCNC(C)=O)c2c1
inactive: nuclear beta-catenin stimulation ([1]; at 10 µM) 1.6% | insulin secretion stimulation [2] -1.5% | viability decrease [3] 2.7% | tube area decrease [4] 1% | GLP1 secretion stimulation [5] -0.3% | inhibition of viability [6] 3.7% | viability decrease (inhibition) [7] -8.5% | viability decrease (inhibition) [8] 3.3% | outcome [9] | outcome [10] | outcome [17] | outcome [11] | outcome [12] | outcome [13] | fold change [14, 20] 0.904 and 0.982 and 0.944 | outcome [15] | z-score [18, 24] 0.556 and -0.393 | z-score [16] 0.205
8590 and 5820 and 7020: cell count [14, 22]
0.381 and 0.908 and 0.855: fold change [14, 21]
-1%: nuclear beta-catenin stimulation ([1]; stimulation, at 2 µM)
9510 and 5930 and 7430: cell count [14, 23]
0.28 and -0.0702: z-score [18, 25]

c1cnc2cc3c(cc2n1)C1CNCC3C1
-0.4%: nuclear beta-catenin stimulation ([1]; stimulation, at 2 µM)
1.76: fold change [14, 21]
inactive: nuclear beta-catenin stimulation ([1]; at 10 µM) -1.2% | insulin secretion stimulation [2] 0.7% | viability decrease [3] -3.9% | tube area decrease [4] 23.1% | GLP1 secretion stimulation [5] -4% | inhibition of viability [6] -2.57% | viability decrease (inhibition) [7] 9.4% | viability decrease (inhibition) [8] -12.7% | outcome [10] | outcome [17] | outcome [11] | outcome [13] | fold change [14, 20] 1.05 | outcome [15] | z-score [16] 0.205
10600: cell count [14, 23]
11200: cell count [14, 22]

O=[N+]([O-])c1cncn1CCN1CCOCC1
0.4%: nuclear beta-catenin stimulation ([1]; stimulation, at 2 µM)
inactive: nuclear beta-catenin stimulation ([1]; at 10 µM) -1.1% | insulin secretion stimulation [2] 0.4% | viability decrease [3] -4.6% | tube area decrease [4] 13.6% | GLP1 secretion stimulation [5] -1.3% | inhibition of viability [6] -5% | viability decrease (inhibition) [7] -2.7% | viability decrease (inhibition) [8] -11.2% | outcome [17] | outcome [12] | outcome [13]

Clc1ccc(C(Cn2ccnc2)OCc2c(Cl)cccc2Cl)c(Cl)c1 (stereo unspecified)
46.9% and 87.2%: viability [19]
inactive: parasite load remaining [19] 26.3% and 91.5% | nuclear beta-catenin stimulation ([1]; at 10 µM) 1.3% | insulin secretion stimulation [2] 3.1%
active: viability decrease [3] 110% | tube area decrease [4] 107% | GLP1 secretion stimulation [5] 35.3% | inhibition of viability [6] 113% | viability decrease (inhibition) [7] 132% | viability decrease (inhibition) [8] 101% | AC50 [17] 23.5 µM
-1.1%: nuclear beta-catenin stimulation ([1]; stimulation, at 2 µM)

CN(C)C(=O)COC(=O)Cc1ccc(OC(=O)c2ccc(N=C(N)N)cc2)cc1
8560: cell count [14, 22]
0.4%: nuclear beta-catenin stimulation ([1]; stimulation, at 2 µM)
0.433: fold change [14, 21]
inactive: nuclear beta-catenin stimulation ([1]; at 10 µM) 1.4% | insulin secretion stimulation [2] -0.35% | viability decrease [3] 16.9% | tube area decrease [4] -11.6% | GLP1 secretion stimulation [5] -0.7% | inhibition of viability [6] 13.5% | viability decrease (inhibition) [7] -4.4% | viability decrease (inhibition) [8] 4.3% | outcome [9] | outcome [17] | outcome [12] | outcome [13] | fold change [14, 20] 0.981 | z-score [18, 24] -0.283
0.0145: z-score [18, 25]
8730: cell count [14, 23]

Cc1cc2c(cc1CC(=O)c1sccc1S(=O)(=O)Nc1onc(C)c1Cl)OCO2
-0.0127: z-score [18, 25]
0.772: fold change [14, 21]
7800: cell count [14, 22]
inactive: nuclear beta-catenin stimulation ([1]; at 10 µM) 1.6% | insulin secretion stimulation [2] -0.3% | viability decrease [3] 2.7% | tube area decrease [4] -20.9% | GLP1 secretion stimulation [5] 2.9% | inhibition of viability [6] 20.9% | viability decrease (inhibition) [7] 6.8% | viability decrease (inhibition) [8] -17.2% | outcome [17] | fold change [14, 20] 0.871 | z-score [18, 24] -0.207
8950: cell count [14, 23]
active: AC50 [12] 26.3 µM
3%: nuclear beta-catenin stimulation ([1]; stimulation, at 2 µM)

O=P(O)(O)C(O)(Cn1ccnc1)P(=O)(O)O
130%: viability [19]
1.6: fold change [14, 21]
9230: cell count [14, 22]
inactive: parasite load remaining [19] 30.2% | nuclear beta-catenin stimulation ([1]; at 10 µM) 0.4% | insulin secretion stimulation [2] 0.2% | viability decrease [3] -1.1% | tube area decrease [4] 8.6% | GLP1 secretion stimulation [5] -0.1% | inhibition of viability [6] 16.4% | viability decrease (inhibition) [7] 32.9% | viability decrease (inhibition) [8] 17.2% | outcome [9] | outcome [17] | outcome [11] | outcome [12] | outcome [13] | fold change [14, 20] 0.851 | z-score [18, 24] -0.129 and 0.228 | z-score [16] 0.405
-0.459 and -1.13: z-score [18, 25]
10900: cell count [14, 23]
1%: nuclear beta-catenin stimulation ([1]; stimulation, at 2 µM)

CCC1=C[C@@H]2CN(C1)Cc1c([nH]c3ccccc13)[C@@](C(=O)OC)(c1cc3c(cc1OC)N(C)[C@H]1[C@@](O)(C(=O)OC)[C@H](OC(C)=O)[C@]4(CC)C=CCN5CC[C@]31[C@@H]54)C2
active: nuclear beta-catenin stimulation ([1]; at 10 µM) 60.8% | viability decrease [3] 103% | tube area decrease [4] 106% | inhibition of viability [6] 94.3% | viability decrease (inhibition) [7] 91.4% | viability decrease (inhibition) [8] 76.7% | AC50 [9] 0.0132 µM | AC50 [17] 0.204 µM | AC50 [12] 0.144 µM | IC50 [13] 1.15 µM
85%: viability [19]
1.89: z-score [18, 25]
1.02: fold change [14, 21]
2030: cell count [14, 23]
inactive: parasite load remaining [19] 30.5% | insulin secretion stimulation [2] 2.25% | GLP1 secretion stimulation [5] 2.5% | fold change [14, 20] 0.917 | z-score [18, 24] -2.16 | z-score [16] -2.04
72.7%: nuclear beta-catenin stimulation ([1]; stimulation, at 2 µM)
1860: cell count [14, 22]
